Where “and” joins values, the source holds several entries; their conditions need not be identical. Equal values may be shown once. Results filed as inconclusive are left out. Some compounds were tested as several samples or in several runs, with calls that do not always agree. Calls of active or inactive are those of the source. Rule for the calls, unless noted: active = hit-call score of the fitted dose curve at least 0.9, where 1 is the maximum; inactive = score below 0.9.
Legend:
[1] = ATG_RORE_CIS: Attagene CIS-FACTORIAL HepG2 Assay for human RAR-related Orphan Receptor Element (RORE) (AID 2282959); conditions: HepG2 Attagene cis-factorial RORE reporter, mRNA; actives raise or lower the signal
In short: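 Transiently transfected HepG2 reporter cells were treated 24 h. Reporter transcripts were detected by RT-PCR and capillary electrophoresis, with bidirectional fitting against DMSO.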

[2] = ATG_Sox_CIS: Attagene CIS-FACTORIAL HepG2 Assay for human SRY-box transcription factor (SOX) (AID 2282960); conditions: HepG2 Attagene cis-factorial SOX reporter, mRNA; actives raise or lower the signal
In short: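 Gain- or loss-of-signal endpoint, fitted bidirectionally with DMSO as negative control. Based on reporter mRNA from transfected HepG2 cells harvested 24 h post-treatment and quantified via RT-PCR and capillary electrophoresis.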

[3] = biological target: Transcription factor Sp1 (Homo sapiens) (UniProt P08047); experiment: ATG_Sp1_CIS: Attagene CIS-FACTORIAL HepG2 Assay for human Specificity Protein 1 (Sp1) (AID 2282961); conditions: HepG2 Sp1 cis-reporter transcription, actives raise or lower the signal
In short: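 Endpoint reflects endogenous Sp1 transcriptional activity, not an exogenous fusion protein: HepG2 cells with transfected cis-regulated reporters, 24 h dosing, RT-PCR/capillary electrophoresis mRNA read-out, DMSO-normalised bidirectional fit.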

[4] = ATG_SREBP_CIS: Attagene CIS-FACTORIAL HepG2 Assay for human Sterol Regulatory Element Binding (SREBP) (AID 2282962); conditions: HepG2 Attagene cis-factorial SREBP reporter, mRNA; actives raise or lower the signal
In short: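 Readout: fluorescent reporter-transcript peaks resolved by capillary electrophoresis after RT-PCR. Cells were human HepG2 carrying transfected cis-promoter reporter constructs, dosed for 24 h. Gain or loss of signal was fitted against DMSO controls.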

[5] = biological target: Signal transducer and activator of transcription 3 (Homo sapiens) (UniProt P40763); experiment: ATG_STAT3_CIS: Attagene CIS-FACTORIAL HepG2 Assay for human Signal Transducer and Activator of Transcription 3 (STAT3) (AID 2282963); conditions: HepG2, Attagene cis-factorial STAT3 reporter transcription; actives raise or lower the signal
In short: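 Cis-factorial format: endogenous transcription factors in HepG2 drive transfected reporter units. After 24 h treatment, reporter RNA was reverse-transcribed, amplified, FAM-labelled and HpaI-digested before CE analysis; activity scored in both directions against DMSO.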

[6] = ATG_TA_CIS: Attagene CIS-FACTORIAL HepG2 Assay for human TA Basal Promoter (AID 2282964); conditions: HepG2 Attagene CIS-factorial TA basal promoter reporter; actives raise or lower the signal
In short: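 Transfected HepG2, 24 h compound exposure; RNA → RT-PCR → FAM primer extension → HpaI cut → CE fluorescence. Gain/loss-of-signal fitted against DMSO negative control. Background-control readout.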

[7] = ATG_TCF_b_cat_CIS: Attagene CIS-FACTORIAL HepG2 Assay for human T-Cell-Factor with beta-catenin (TCF/b-cat) (AID 2282965); conditions: HepG2 TCF/beta-catenin cis-reporter transcription, actives raise or lower the signal
In short: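 Endogenous transcription factor activity is captured through cis-promoter reporter constructs transiently introduced into human HepG2 liver cells. Induced reporter mRNA is measured after 24 h and fitted bidirectionally relative to DMSO.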

[8] = ATG_TAL_CIS: Attagene CIS-FACTORIAL HepG2 Assay for human TAL Basal Promoter (AID 2282966); conditions: HepG2 Attagene cis-factorial TAL promoter reporter; actives raise or lower the signal;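 note: background control endpoint measuring basal TAL promoter reporter mRNA not a specific factor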
In short: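 HepG2, transient MRTU transfection, 24 h compound exposure; RNA → oligo(dT) RT → PCR → 6-FAM primer extension → HpaI digest → CE fluorescence. Bidirectional curve fit vs DMSO. Background-control readout.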

[9] = ATG_TGFb_CIS: Attagene CIS-FACTORIAL HepG2 Assay for human Transforming Growth Factor (TGF) (AID 2282967); conditions: HepG2 Attagene CIS TGFb reporter, mRNA transcription; actives raise or lower the signal
In short: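 Readout: fluorescently labeled reporter cDNA fragments resolved by capillary electrophoresis after RT-PCR. Transfected HepG2 cells dosed for 24 h; endogenous TF activity at TGFB1-linked cis element; gain or loss fitted relative to DMSO.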

[10] = ATG_VDRE_CIS: Attagene CIS-FACTORIAL HepG2 Assay for human Vitamin D Receptor Element (VDRE) (AID 2282968); conditions: HepG2 VDRE cis-reporter transcription, actives raise or lower the signal
In short: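 Measures endogenous factor activity through cis-element-driven reporter transcripts in transiently transfected HepG2. Cells are treated 24 h; reporter mRNA is quantified by RT-PCR and capillary electrophoresis; fitting is bidirectional.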

[11] = biological target: Estrogen receptor (Homo sapiens) (UniProt P03372); experiment: ATG_ERa_TRANS: Attagene TRANS-FACTORIAL HepG2 Assay for human Estrogen Receptor alpha (ERa) (AID 2282970; active = hit-call score of the fitted dose curve at least 0.9, where 1 is the maximum); conditions: HepG2 Attagene TRANS ERa GAL4 reporter, mRNA
In short: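 Reporter mRNA induction after 24 hours, detected by fluorescent RT-PCR and capillary electrophoresis, gives the read-out. Cells are HepG2 transiently transfected with GAL4-UAS reporter transcription units responding to chimeric NR-Gal4. Activity is taken as gain of signal over DMSO baseline.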

[12] = biological target: Steroid hormone receptor ERR1 (Homo sapiens) (UniProt P11474); experiment: ATG_ERRa_TRANS: Attagene TRANS-FACTORIAL HepG2 Assay for human Estrogen-Related Receptor alpha (ERRa) (AID 2282971; active = hit-call score of the fitted dose curve at least 0.9, where 1 is the maximum); conditions: HepG2 Attagene TRANS reporter, ERRa transactivation
In short: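 Transfected HepG2, 24 h dosing, ERRa-Gal4 chimera driving GAL4-UAS reporter. Readout: reporter mRNA via RT-PCR plus capillary electrophoresis (fluorescence). Positive direction vs DMSO control.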

[13] = biological target: X-box-binding protein 1 (Homo sapiens) (UniProt P17861); experiment: ATG_Xbp1_CIS: Attagene CIS-FACTORIAL HepG2 Assay for human X-box Binding Protein 1 (XBP1) (AID 2282972); conditions: HepG2 XBP1 cis-element reporter, Attagene multiplex; actives raise or lower the signal
In short: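 Read-out: fluorescent reporter mRNA fragments resolved by capillary electrophoresis after RT-PCR. Human HepG2 liver cells carried transfected cis-promoter reporter units and were exposed to chemicals for 24 hours. Gain or loss of signal fitted relative to DMSO baseline.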

[14] = biological target: Androgen receptor (Homo sapiens) (UniProt P10275); experiment: ATG_AR_TRANS: Attagene TRANS-FACTORIAL HepG2 Assay for human Androgen Receptor (AR) (AID 2282973; active = hit-call score of the fitted dose curve at least 0.9, where 1 is the maximum); conditions: HepG2 Attagene TRANS-FACTORIAL AR reporter transcription
In short: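 Readout is reporter transcript abundance, quantified by fluorescent RT-PCR products separated on capillary electrophoresis. Human HepG2 liver cells carried transiently transfected NR-Gal4 chimera plus GAL4-UAS reporter constructs and were dosed for 24 h; activity scored upward versus DMSO.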

[15] = ATG_M_19_TRANS: Attagene TRANS-FACTORIAL HepG2 Assay for M19 Transcription Factor (Internal Marker) (AID 2282974; active = hit-call score of the fitted dose curve at least 0.9, where 1 is the maximum); conditions: HepG2 Attagene TRANS-FACTORIAL M19 internal marker reporter
In short: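 Using RT-PCR and capillary electrophoresis, reporter mRNA from transiently transfected human HepG2 cells was quantified following 24 h exposure; activity was fitted in the positive direction against DMSO.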

[16] = biological target: Estrogen-related receptor gamma (Homo sapiens) (UniProt P62508); experiment: ATG_ERRg_TRANS: Attagene TRANS-FACTORIAL HepG2 Assay for human Estrogen-Related Receptor gamma (ERRg) (AID 2282977; active = hit-call score of the fitted dose curve at least 0.9, where 1 is the maximum;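 note: hits increase reporter signal over DMSO so potencies reflect activators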); conditions: HepG2 Attagene TRANS reporter, ERRg transactivation
In short: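 Exogenous NR-Gal4 chimera activity was assessed in HepG2 cells bearing transfected GAL4-UAS reporters. After 24 h dosing, total RNA underwent RT-PCR, fluorescent primer extension and HpaI digestion before capillary electrophoresis, with gain of signal scored against DMSO.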

[17] = biological target: Glucocorticoid receptor (Homo sapiens) (UniProt P04150); experiment: ATG_GR_TRANS: Attagene TRANS-FACTORIAL HepG2 Assay for human Glucocorticoid Receptor (GR) (AID 2282978; active = hit-call score of the fitted dose curve at least 0.9, where 1 is the maximum;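 note: activators score as hits since higher reporter transcript over DMSO is fitted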); conditions: HepG2 Attagene TRANS GR reporter, mRNA transcription
In short: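 Exogenous NR-GAL4 fusion activity was assessed through induced GAL4-UAS reporter transcripts in transfected human HepG2 cells, quantified after 24 h by RT-PCR and fluorescent capillary electrophoresis with DMSO as baseline.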

[18] = ATG_PPRE_CIS: Attagene CIS-FACTORIAL HepG2 Assay for human Peroxisome Proliferator-activated Response Element (PPRE) (AID 2282958); conditions: HepG2 PPRE cis-element reporter, Attagene transcription factor profiling; actives raise or lower the signal
In short: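 Measured endpoint: PPRE-controlled reporter mRNA, detected by RT-PCR and capillary electrophoresis fluorescence, from transiently transfected HepG2 cells 24 h after dosing. Curves fitted in both directions using DMSO baseline.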

[19] = ATG_GAL4_TRANS: Attagene TRANS-FACTORIAL HepG2 Assay for GAL4 (Internal Marker) (AID 2282976; active = hit-call score of the fitted dose curve at least 0.9, where 1 is the maximum); conditions: HepG2 Attagene TRANS GAL4 internal marker reporter
In short: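 RT-PCR/capillary electrophoresis readout of reporter mRNA. HepG2, transient MRTU transfection (GAL4-UAS reporters), 24 h compound exposure. Background-control endpoint, positive direction vs DMSO baseline.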

[20] = biological target: Nuclear receptor subfamily 1 group I member 3 (Homo sapiens) (UniProt Q14994); experiment: ATG_CAR_TRANS: Attagene TRANS-FACTORIAL HepG2 Assay for human Constitutive Androstane Receptor (CAR) (AID 2282969; active = hit-call score of the fitted dose curve at least 0.9, where 1 is the maximum;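 note: activators raise reporter mRNA above DMSO so AC50 marks induction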); conditions: HepG2 Attagene TRANS-FACTORIAL CAR reporter
In short: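 Signal is reporter mRNA induction relative to DMSO, measured 24 h after dosing by RT-PCR with fluorescent primer extension and capillary electrophoresis. Human HepG2 liver cells carried transiently transfected chimeric NR-Gal4/GAL4-UAS reporter constructs.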

Measured: AC50

Steroid hormone receptor ERR1 (Homo sapiens), sequence (P11474 whole entry, looked up, the tested form may be a part): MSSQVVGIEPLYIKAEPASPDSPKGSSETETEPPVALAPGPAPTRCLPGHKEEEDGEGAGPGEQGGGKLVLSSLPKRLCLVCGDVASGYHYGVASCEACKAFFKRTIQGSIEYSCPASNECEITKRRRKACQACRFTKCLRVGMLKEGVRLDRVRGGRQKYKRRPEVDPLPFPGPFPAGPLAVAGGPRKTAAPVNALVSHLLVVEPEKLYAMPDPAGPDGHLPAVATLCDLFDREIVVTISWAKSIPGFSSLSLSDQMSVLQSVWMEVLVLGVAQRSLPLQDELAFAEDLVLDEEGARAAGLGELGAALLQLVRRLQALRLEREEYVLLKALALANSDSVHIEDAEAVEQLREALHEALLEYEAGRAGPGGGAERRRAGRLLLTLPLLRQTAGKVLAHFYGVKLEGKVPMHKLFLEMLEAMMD
Glucocorticoid receptor (Homo sapiens), sequence (P04150 whole entry, looked up, the tested form may be a part): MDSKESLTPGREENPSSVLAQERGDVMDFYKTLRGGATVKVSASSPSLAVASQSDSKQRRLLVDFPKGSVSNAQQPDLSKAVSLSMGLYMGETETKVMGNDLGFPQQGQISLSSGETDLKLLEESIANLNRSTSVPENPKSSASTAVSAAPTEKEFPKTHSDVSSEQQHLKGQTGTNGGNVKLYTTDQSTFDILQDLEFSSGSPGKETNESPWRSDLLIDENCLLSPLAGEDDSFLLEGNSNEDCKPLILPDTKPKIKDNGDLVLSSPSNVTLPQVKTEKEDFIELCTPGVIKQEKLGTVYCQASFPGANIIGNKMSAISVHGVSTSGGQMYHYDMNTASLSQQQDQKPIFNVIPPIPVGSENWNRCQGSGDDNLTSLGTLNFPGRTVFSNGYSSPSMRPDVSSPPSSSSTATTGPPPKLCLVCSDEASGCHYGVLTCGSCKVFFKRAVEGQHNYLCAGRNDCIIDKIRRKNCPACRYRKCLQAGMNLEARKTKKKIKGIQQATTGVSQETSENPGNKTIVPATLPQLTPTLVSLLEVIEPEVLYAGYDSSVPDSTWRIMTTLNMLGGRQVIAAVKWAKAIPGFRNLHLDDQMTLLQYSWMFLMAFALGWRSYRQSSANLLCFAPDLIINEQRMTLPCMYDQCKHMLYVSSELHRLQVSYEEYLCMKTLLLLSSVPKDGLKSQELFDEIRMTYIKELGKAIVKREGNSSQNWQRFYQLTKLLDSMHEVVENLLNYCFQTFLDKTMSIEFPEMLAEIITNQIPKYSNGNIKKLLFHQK
X-box-binding protein 1 (Homo sapiens), sequence (P17861 whole entry, looked up, the tested form may be a part): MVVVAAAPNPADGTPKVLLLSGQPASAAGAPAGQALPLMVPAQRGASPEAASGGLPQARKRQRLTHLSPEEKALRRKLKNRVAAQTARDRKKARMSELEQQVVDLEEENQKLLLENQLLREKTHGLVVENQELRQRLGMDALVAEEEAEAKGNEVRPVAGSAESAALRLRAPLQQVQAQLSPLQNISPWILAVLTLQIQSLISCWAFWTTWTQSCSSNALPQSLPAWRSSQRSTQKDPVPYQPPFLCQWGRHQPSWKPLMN
Transcription factor Sp1 (Homo sapiens), sequence (P08047 whole entry, looked up, the tested form may be a part): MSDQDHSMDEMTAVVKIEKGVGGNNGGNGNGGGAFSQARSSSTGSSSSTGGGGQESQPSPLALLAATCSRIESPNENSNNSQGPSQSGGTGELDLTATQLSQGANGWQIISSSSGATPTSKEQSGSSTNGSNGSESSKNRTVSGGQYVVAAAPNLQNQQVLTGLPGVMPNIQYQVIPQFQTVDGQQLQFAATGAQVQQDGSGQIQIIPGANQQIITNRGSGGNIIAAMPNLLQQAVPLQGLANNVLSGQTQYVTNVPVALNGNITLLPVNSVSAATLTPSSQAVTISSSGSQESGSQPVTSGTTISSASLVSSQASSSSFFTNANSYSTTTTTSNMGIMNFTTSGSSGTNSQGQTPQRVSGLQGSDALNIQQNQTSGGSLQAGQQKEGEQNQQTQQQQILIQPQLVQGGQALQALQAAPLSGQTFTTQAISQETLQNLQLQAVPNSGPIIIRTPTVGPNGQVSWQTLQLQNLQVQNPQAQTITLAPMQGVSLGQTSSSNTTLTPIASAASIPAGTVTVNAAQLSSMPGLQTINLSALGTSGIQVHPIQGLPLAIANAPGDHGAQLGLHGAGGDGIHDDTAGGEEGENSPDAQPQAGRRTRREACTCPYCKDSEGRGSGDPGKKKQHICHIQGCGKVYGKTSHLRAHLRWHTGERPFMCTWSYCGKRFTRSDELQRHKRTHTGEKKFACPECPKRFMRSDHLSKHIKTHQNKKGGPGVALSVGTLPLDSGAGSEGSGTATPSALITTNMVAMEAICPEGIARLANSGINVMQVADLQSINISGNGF
Androgen receptor (Homo sapiens), sequence (P10275 whole entry, looked up, the tested form may be a part): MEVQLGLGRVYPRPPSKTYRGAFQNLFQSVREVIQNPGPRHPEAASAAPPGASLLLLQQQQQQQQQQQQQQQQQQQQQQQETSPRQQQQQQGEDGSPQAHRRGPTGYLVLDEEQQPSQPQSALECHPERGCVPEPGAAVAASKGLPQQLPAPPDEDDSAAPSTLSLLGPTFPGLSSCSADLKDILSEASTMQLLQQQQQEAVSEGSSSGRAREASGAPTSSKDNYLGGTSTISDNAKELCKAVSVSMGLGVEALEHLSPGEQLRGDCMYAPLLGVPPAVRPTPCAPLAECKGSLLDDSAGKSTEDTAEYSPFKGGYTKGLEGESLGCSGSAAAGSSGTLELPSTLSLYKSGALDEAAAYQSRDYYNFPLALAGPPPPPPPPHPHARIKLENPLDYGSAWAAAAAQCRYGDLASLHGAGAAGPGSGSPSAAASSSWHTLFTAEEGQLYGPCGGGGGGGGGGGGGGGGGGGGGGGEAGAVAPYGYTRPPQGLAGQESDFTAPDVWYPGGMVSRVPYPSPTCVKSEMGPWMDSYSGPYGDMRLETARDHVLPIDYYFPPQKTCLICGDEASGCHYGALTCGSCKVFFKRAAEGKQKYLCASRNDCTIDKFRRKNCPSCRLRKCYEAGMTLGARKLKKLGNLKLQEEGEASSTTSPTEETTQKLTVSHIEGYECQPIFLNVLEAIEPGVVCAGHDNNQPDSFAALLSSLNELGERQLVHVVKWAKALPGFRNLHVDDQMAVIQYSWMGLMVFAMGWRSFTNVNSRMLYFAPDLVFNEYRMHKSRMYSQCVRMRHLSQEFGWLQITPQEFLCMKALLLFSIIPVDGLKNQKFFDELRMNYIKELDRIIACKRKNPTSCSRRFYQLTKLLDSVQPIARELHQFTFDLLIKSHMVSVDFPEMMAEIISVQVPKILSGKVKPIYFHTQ
Estrogen receptor (Homo sapiens), sequence (P03372 whole entry, looked up, the tested form may be a part): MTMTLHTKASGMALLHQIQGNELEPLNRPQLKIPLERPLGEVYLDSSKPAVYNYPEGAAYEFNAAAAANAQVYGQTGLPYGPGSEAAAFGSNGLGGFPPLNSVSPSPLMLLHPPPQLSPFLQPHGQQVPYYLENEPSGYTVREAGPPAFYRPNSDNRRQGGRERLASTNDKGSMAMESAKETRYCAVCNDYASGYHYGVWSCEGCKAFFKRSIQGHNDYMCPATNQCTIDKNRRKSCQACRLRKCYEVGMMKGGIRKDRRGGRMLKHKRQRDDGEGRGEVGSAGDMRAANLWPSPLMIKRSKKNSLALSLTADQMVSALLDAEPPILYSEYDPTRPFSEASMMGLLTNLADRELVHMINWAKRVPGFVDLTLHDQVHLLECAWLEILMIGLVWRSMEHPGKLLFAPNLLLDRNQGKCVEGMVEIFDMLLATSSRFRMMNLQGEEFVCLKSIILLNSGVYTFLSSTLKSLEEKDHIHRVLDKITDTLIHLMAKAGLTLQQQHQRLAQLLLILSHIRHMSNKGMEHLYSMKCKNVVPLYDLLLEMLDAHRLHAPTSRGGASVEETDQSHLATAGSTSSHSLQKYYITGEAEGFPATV
Estrogen-related receptor gamma (Homo sapiens), sequence (P62508 whole entry, looked up, the tested form may be a part): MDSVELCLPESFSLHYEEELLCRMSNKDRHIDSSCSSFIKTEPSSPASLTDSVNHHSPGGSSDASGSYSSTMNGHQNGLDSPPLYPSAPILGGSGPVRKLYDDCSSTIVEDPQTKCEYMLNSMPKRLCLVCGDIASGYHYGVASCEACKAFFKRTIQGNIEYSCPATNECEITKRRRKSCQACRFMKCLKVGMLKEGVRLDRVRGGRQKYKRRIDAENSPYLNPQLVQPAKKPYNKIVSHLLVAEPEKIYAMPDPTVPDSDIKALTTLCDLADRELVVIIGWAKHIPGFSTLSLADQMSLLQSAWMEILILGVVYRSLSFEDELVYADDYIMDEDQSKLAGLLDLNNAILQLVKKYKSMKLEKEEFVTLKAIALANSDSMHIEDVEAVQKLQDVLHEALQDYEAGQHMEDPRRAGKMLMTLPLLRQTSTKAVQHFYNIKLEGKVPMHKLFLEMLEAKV
Signal transducer and activator of transcription 3 (Homo sapiens), sequence (P40763 whole entry, looked up): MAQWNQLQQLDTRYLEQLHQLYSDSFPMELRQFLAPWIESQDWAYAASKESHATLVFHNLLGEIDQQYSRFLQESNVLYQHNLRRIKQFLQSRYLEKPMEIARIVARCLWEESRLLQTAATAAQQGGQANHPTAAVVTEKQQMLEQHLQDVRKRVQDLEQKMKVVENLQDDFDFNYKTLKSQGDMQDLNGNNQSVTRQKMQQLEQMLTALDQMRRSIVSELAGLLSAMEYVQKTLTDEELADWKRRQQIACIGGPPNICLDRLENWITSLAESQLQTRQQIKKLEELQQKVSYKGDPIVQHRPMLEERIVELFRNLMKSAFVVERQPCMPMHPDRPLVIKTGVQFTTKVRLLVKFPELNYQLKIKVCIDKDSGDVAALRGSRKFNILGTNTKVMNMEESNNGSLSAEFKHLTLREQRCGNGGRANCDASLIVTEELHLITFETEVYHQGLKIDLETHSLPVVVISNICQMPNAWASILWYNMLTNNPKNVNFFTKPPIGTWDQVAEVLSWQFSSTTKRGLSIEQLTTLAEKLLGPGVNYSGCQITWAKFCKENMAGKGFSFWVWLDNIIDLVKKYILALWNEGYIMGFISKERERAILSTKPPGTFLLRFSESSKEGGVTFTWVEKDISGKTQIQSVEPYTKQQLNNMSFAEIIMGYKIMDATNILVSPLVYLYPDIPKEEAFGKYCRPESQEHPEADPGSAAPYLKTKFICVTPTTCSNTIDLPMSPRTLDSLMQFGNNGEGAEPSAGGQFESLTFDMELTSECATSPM

CCSC(C)CC1CC(=O)C(C(CC)=NOC/C=C/Cl)=C(O)C1 (stereo not drawn)
active: [10] 11.3 µM
not listed: [18] | [19] | [20]
inactive: all other assays above

CCOC(=O)/C=C(C)/C=C/C[C@@H](C)CCCC(C)C
active: [4] 124 µM | [5] 176 µM
inactive: [18] | [2] | [3] | [6] | [7] | [8] | [10] | [13] | [19]

CC(=O)C=C(C)C
not listed: [14] | [15] | [18] | [20]
inactive: all other assays above

CCCCP(CCCC)CCCC
not listed: [12] | [14] | [16] | [17] | [18] | [20]
inactive: all other assays above

O=c1[nH]c(=O)[nH]c(=O)[nH]1
not listed: [11] | [18]
inactive: all other assays above

CC(C)(C)CC(C)(C)c1ccc(O)cc1
active: [4] 14.1 µM | [7] 18.2 µM | [10] 3.28 µM and 14.2 µM
inactive: [1] | [2] | [3] | [4] | [5] | [6] | [7] | [8] | [9] | [10] | [13] | [14] | [15] | [17]

Reference: PubChem BioAssay (EPA / NIEHS)
